# Results reported in PubChem BioAssay AID1508615 (Milbrandt Lab, Department of Genetics, Washington …, 2020).
# About 20 (1%) of roughly 1,600 compounds were called active. This is one part of a sample in which actives are shown more often than they occur. Unmarked numbers belong to inactive results.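 How the source made its calls: active means ratio of uncleaved NAD to its breakdown product ADP-ribose above 4, meaning the enzyme was inhibited; inactive means the rest.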
# Target: NAD(+) hydrolase SARM1 (Homo sapiens) (UniProt Q6SZW1)
# Sequence (Q6SZW1 whole entry, looked up): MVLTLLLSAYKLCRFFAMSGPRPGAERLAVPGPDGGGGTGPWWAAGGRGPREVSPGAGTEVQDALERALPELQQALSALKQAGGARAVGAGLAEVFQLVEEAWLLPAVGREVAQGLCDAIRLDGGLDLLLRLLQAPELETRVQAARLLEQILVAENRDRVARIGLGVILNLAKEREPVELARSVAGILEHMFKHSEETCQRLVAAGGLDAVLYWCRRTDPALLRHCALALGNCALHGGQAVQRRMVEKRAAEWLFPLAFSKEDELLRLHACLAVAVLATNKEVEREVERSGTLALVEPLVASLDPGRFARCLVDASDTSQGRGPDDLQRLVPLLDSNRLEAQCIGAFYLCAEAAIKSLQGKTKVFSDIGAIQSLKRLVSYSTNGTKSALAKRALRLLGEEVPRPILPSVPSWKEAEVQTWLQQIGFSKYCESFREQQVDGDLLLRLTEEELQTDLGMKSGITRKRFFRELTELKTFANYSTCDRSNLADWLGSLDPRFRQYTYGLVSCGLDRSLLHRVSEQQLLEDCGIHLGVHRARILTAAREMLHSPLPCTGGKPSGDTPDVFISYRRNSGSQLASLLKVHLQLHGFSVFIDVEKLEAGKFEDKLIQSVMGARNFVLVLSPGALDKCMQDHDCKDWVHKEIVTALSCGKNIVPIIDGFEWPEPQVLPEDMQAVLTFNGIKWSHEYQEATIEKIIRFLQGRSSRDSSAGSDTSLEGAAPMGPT
# Assay: inhibition of SAM-TIR NAD hydrolysis to ADPR – cell lysate, HPLC readout, primary screen (AID 1508615);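 further: substrate NAD at 5 µM with 60 min at 37 °C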
# Conditions: HEK293T SAM-TIR lysate, NAD/ADPR ratio by HPLC; at 5 µM; active compounds read high
row,SMILES,NAD/ADPR ratio
1,NC(=O)CCC(C(=O)O)N1C(=O)C2C3CCC(C3)C2C1=O (stereo not drawn),3
2,Cn1c2ccccc2c2ccc3c(c21)C(=O)C=CC3=O,12.5 (active)
3,O=C1CCC(NC(=O)c2ccccc2)C(=O)N1 (stereo not drawn),3
4,CCOC(=O)/C(C#N)=C/c1cccc(C)c1,3
5,O=[N+]([O-])c1cccc(/C=C/c2ccccn2)c1,3
6,CCOc1ccc(NC(=O)c2cc3ccccc3cc2O)cc1,3
7,Cc1cc(NC(=O)c2ccccc2)nc(C)n1,3
8,CC1(C)SC(C)(C)N(C=O)C1C(=O)O (stereo not drawn),3
9,CC(=O)Nc1ccc(Cc2nc3c([nH]2)c(=O)n(C)c(=O)n3C)cc1,3
10,Cc1c(C(C)(C(=O)O)c2c(C)n(C)c3ccccc23)c2ccccc2n1C,3
11,COC(=O)C1=CC(=O)N2CCN=C2S1,3
12,c1ccc(-c2cn3ccccc3n2)cc1,3
13,O=c1cc(CO)[nH]nc1CO,3
14,C(=C\c1ccncc1)/c1ccncc1,3
15,O=c1nccc(SCc2ccc(Cl)cc2Cl)[nH]1,3
16,CCOC(=O)Cc1c[nH]c(=S)[nH]c1=O,3
17,O=C(Oc1ccccc1)c1cccc2cccc(C(=O)Oc3ccccc3)c12,3
18,C#CCOCC1CN(c2ccccc2)C(=O)O1 (stereo not drawn),3
19,O=c1[nH]cnc(CN2CCCCC2)c1O,3
20,Cc1cc2nc3ccc(=[N+](C)C)cc-3sc2cc1N,3
21,CC(C)(c1cc(Cl)c(O)c(CN2CCOCC2)c1)c1cc(Cl)c(O)c(CN2CCOCC2)c1,3
22,Cc1nn(-c2ccccc2)c2c1C(c1ccc([N+](=O)[O-])cc1)C(C#N)=C(N)O2 (stereo not drawn),3
23,COC(=O)Nc1csc2c1NC(=O)CCCC2,3
24,Cc1ccc(S(=O)c2ccc([N+](=O)[O-])c3nonc23)cc1 (stereo not drawn),13.2 (active)
25,Clc1ccc(-c2n[nH]c3c2Cc2ccccc2-3)cc1Cl,3

row,SMILES,NAD/ADPR ratio
1,O=c1cc[nH]c2c(Cl)cccc12,3
2,CSC1=NC=C(C#N)C2=NC(c3ccc(Cl)cc3)NN12 (stereo not drawn),3
3,NC(=O)c1ccccc1NC(=O)c1ccccc1Cl,3
4,COC(=O)C1(C(=O)OC)C2C(=O)C3C(C21)C3(C(=O)OC(C)(C)C)C(=O)OC(C)(C)C (stereo not drawn),3
5,COC(=O)c1cncc(C)c1,3
6,O=[N+]([O-])c1ccc(Sc2ncccn2)c([N+](=O)[O-])c1,3
7,O=C1NC(=O)N2CCSC2(Cc2ccccc2)N1 (stereo not drawn),3
8,N#CN=C(N)c1ccccc1,3
9,O=c1[nH]c(C(F)(F)C(F)(F)C(F)(F)F)no1,3
10,C#CCSc1nnnn1-c1ccc(Br)c(C)c1,3
11,Cc1ccc(NC(=S)NC(=O)c2ccccc2)cc1NC(=S)NC(=O)c1ccccc1,3
12,S=C(Sc1ccc(Cl)cc1)Sc1ccc(Cl)cc1,3
13,CSc1nc(Cl)cc(=O)[nH]1,3
14,NC(=S)Nc1cccc(Cl)c1,3
15,CN1C(=O)CC2(C)C1=CCc1scnc12 (stereo not drawn),3
16,Cc1cc(=O)c2cc(C(=O)c3ccccc3)ccc2[nH]1,3
17,CCOC(=O)/C(C#N)=C1\SS/C(=C(/C#N)C(=O)OCC)S1,7.9 (active)
18,NCc1c(O)ccc2ccccc12,3
19,Clc1nc(NCCc2ccccc2)c2cn[nH]c2n1,2.8
20,COC1CC(C)C(OC)c2cc(O)cc(c2O)NC(=O)/C(C)=C/C=C\C(C)C(OC(N)=O)/C(C)=C\C(C)C1OC (stereo not drawn),3
21,Cc1ccc([N+](=O)[O-])cc1NC(=O)Nc1cccc(F)c1,3
22,Cc1nc(-c2ccccc2)c(Cc2ccccc2O)c(=O)[nH]1,3
23,CC(=O)c1cc(O)c2ccccc2c1O,10.2 (active)
24,CCC(C)Nc1nc2c(c(=O)n(C)c(=O)n2C)n1C (stereo not drawn),3
25,COc1cc(CC(=O)C(=O)O)oc(=O)c1,3

row,SMILES,NAD/ADPR ratio
1,COc1cccc(NC(=S)Nc2ccc(O)cc2)c1,3
2,CC(NC(=O)c1ccc(Cl)c(Cl)c1)c1ccc(-c2ccccc2)cc1 (stereo not drawn),3
3,c1ccn(CCc2ccncc2)c1,3
4,CCC(CO)Nc1nc2ccc(Cl)cc2c2ccccc12 (stereo not drawn),3
5,Cc1ccc(-c2cssc2=S)cc1,3
6,COc1cc(CCC(=O)O)on1,3
7,c1cncc(-c2nc3ccccc3s2)c1,3
8,CC1(C)CC(=O)C(CC(=O)c2ccccc2)=C(NN=C(N)N)C1,3
9,CCOc1ccc(NC(=O)N(O)C2(C#N)CCCCC2)cc1,3
10,Cn1c(=O)c2[nH]c(CCCc3ccc([N+](=O)[O-])cc3)nc2n(C)c1=O,3
11,NNC(=O)CNC(=O)Nc1n[nH]c(=S)s1,3
12,CN1CN(C)C(c2ccncc2)=C1c1ccncc1,3
13,O=C1c2cccc(Oc3ccccc3)c2C(=O)c2cccc(Oc3ccccc3)c21,3
14,O=C(O)CCNC1CCCCC1,3
15,Cc1nc(N)[nH]c(=O)c1CCCNc1ccc(CCC2(CCl)OCCO2)cc1,3
16,CC1(C)CC2(C)OC2C2(C1)N=NC(=Nc1ccccc1)O2 (stereo not drawn),3
17,CN(NC(=O)C(=O)NCc1ccco1)C(=O)NC1CCCCC1,3
18,Cn1cnc([N+](=O)[O-])c1Sc1nnc(-c2cccnc2)n1C,3
19,O=C(O)CCC(=O)OCCN(Cc1ccc(Oc2ccc([N+](=O)[O-])cc2)cc1)C(=O)C(Cl)Cl,3
20,Clc1nc2nc3n(c2nc1Cl)CCC3,3
21,O=C1NC(=O)C2(CCc3ccccc32)N1 (stereo not drawn),3
22,O=C(c1cccnc1)c1cc(-c2ccccn2)c(=O)n2ccccc12,3
23,Cc1cnc2cc(Cl)ccc2c1SCC(=O)O,3
